Experimental findings from PubChem BioAssay AID463173 (ICCB-Longwood Screening Facility, Harvard Medical School, 2010) are described below.

In all, about 52,000 compounds went through this assay and about 4,300 (8.3%) were called active. This excerpt belongs to a sample that is enriched for actives. Unmarked numbers belong to inactive results. Rule as the data show it: active = survival mostly below about 52% (no sharp cut-off); inactive = mostly above about 56%.

The test system of this experiment is DeltatarO mutant. The experiment is described as follows: S. aureus survival, RN4220 and DeltatarO strains – OD600, teichoic acid synthesis inhibitors, primary screen (AID 463173). The conditions noted are these: S. aureus RN4220 wild type/DeltatarO growth, OD600, 18 h, active compounds read low, screened at 18.75 µg/mL (by protocol).
As to `Cc1ccc(-c2cc(-c3ccccc3)nc(N3CCCC3)n2)cc1`, the survival is 115%.

On to `CCc1ccc(C(=O)c2cn(CC(=O)Nc3ccc4c(c3)OCCO4)c3ccc(F)cc3c2=O)cc1`, for which the survival is 78%.

With `COc1ccccc1NC(=O)CSc1nnc2c(n1)[nH]c1ccccc12`, the survival is 77%.

In the case of `CC(C)c1ccc(C2=CC(c3ccc(C(C)C)cc3)n3nnnc3N2)cc1` (stereo not given), the survival is 67%.

Take `CN(Cc1ccccc1)S(=O)(=O)c1ccc(F)c(C(=O)Nc2cc(Cl)cc(Cl)c2)c1`: the survival is 87%.

`COc1ccc(NC(=O)c2ccccc2NC(=O)c2ccco2)cc1`: the survival is 74%.

As for `Cc1ccc(Cn2c(CNC(=O)c3cccc(C)c3)nc3ccccc32)cc1`, the survival was 96%.

In the case of `Cc1cc(Cl)ccc1OCC(=O)N1CCC(c2nc3ccccc3s2)CC1`, the survival is 21% (active).

In the case of `CCOC(=O)c1ccccc1NC(=O)c1cn(CC(C)C)c(=O)c2cc(OC)c(OC)cc12`, the survival is 53%.

In the case of `O=C(COCc1cc(-c2ccc3c(c2)OCO3)on1)NCc1ccccc1Cl`, the survival is 70%.

As to `O=C(Cn1ncc2c3ccccc3n(Cc3cccc(Cl)c3)c2c1=O)Nc1ccc(F)cc1F`, the survival is 103%.

Turning to `Cc1ccc(NC(=O)Cn2c(=O)n(Cc3ccco3)c(=O)c3ccccc32)cc1`, the survival was 78%.

Take `COc1ccc(C)cc1N(CC(=O)N1CCC(C)CC1)S(=O)(=O)c1ccc(C)cc1`: the survival was 55% (active).

For the compound `O=C(Nc1c(C(=O)Nc2ccc(F)cc2)oc2ccccc12)c1ccccc1F`, the survival is 40% (active).

Consider `CC(C)Cn1c(-c2ccc(S(=O)(=O)N3CCOCC3)cc2)csc1=Nc1cc(Cl)ccc1Cl`, for which the survival was 82%.

Turning to `Cc1ccc(C)c(NC(=O)CC2NCCNC2=O)c1` (stereo not given), the survival is 79%.

On to `Cc1ccc(C(=O)Nc2nnc(S(=O)(=O)N(C)Cc3ccc(F)cc3)s2)cc1`, for which the survival was 60%.

With `COc1ccc(-c2cc(C(=O)Nc3c(Cl)cccc3Cl)no2)cc1OC`, the survival was 58%.

With `COc1cc(OC)c(NC(=O)CSC2=Nc3ccccc3N=C(c3ccc(F)cc3)C2)cc1Cl`, the survival is 65%.

As to `COc1cccc(Nc2nc3ccc(C(=O)c4ccccc4)cc3n3c(C)nnc23)c1`, the survival was 85%.

On to `Cc1cccc(CNC(=O)Cn2nc(C)n3c(cc4cc(F)ccc43)c2=O)c1`, for which the survival was 77%.

Regarding `CCOc1ccc(OCC)c(Nc2nc3ccccc3c3nnc(C)n23)c1`, the survival was 91%.

On to `COc1ccc2nc(NC(=O)c3nc(SC(C)C)ncc3Cl)sc2c1`, for which the survival is 93%.

`CCc1ccc(NCc2cc3cc4c(cc3n(CC(=O)Nc3ccccc3Cl)c2=O)OCO4)cc1`: the survival was 73%.

As to `CCOC(=O)c1c(-c2ccc(C)cc2C)csc1NC(=O)c1ccccc1Cl`, the survival is 47%.

In the case of `Cc1ccc(C)c(NC(=O)Cn2c(=O)n(Cc3ccco3)c(=O)c3ccc(C(=O)NC4CCCC4)cc32)c1`, the survival was 95%.

`CC1CCC(Nc2nc3c(-c4cccc(C(F)(F)F)c4)nnn3c3ccccc23)CC1` (stereo not given): the survival was -3% (active).

As to `CCOC(=O)c1cccc(NC(=O)Cn2nc3c(cc2=O)CCCC3)c1`, the survival is 37% (active).

For the compound `N#Cc1c(NC(=O)C(F)(F)F)oc(-c2ccccc2)c1-c1ccccc1`, the survival is 12% (active).

As for `Cc1ccc(NC(=O)CSc2nncn2C)c(C)c1`, the survival was 75%.

Consider `Cc1nc2c(C(=O)NCCc3ccccc3)c[nH]n2c(=O)c1Cc1ccccc1F`, for which the survival was -13% (active).

On to `CCc1ccc(NC(=O)c2cnn(-c3ccccc3)c2-n2cccc2)cc1`, for which the survival is 31% (active).

Take `COCCNC(=O)CN1C(=O)COc2ccc(S(=O)(=O)N3CCOCC3)cc21`: the survival is 88%.

For the compound `CC(C)(C)OC(=O)N1CCC(c2c(C(=O)NCCN3CCOCC3)cnn2-c2ccc(F)cc2F)CC1`, the survival was -1% (active).

With `CCn1c(SCC(N)=O)nc2ccccc2c1=O`, the survival was 102%.

For `CC(=O)Nc1ccc(NC(=O)c2cc3c(=O)n(Cc4cccnc4)ccc3nc2C)cc1`, the survival is 57%.

As to `COc1ccc(-c2[nH]c(-c3ccccc3)nc2SCC(=O)NC2CCCC2)cc1`, the survival was 67%.

In the case of `Cc1ccc(C(=O)N(Cc2ccc(N(C)C)cc2)CC2CCCO2)cc1` (stereo not given), the survival is 50%.

For the compound `CCc1nnc2c3ccccc3nc(Nc3ccc(F)cc3C)n12`, the survival was 39% (active).

For the compound `CC1(C)CC2(CC(C)(C)NC(=O)N2)NC(=O)N1`, the survival is 89%.

In the case of `COc1ccc(NC(=O)c2cc3c(s2)-c2c(C)cccc2OC3)c(OC)c1`, the survival is 51% (active).

Consider `O=C(NC1CCCC1)C(c1ccsc1)N(C(=O)Cc1cccs1)c1ccccc1` (stereo not given), for which the survival was 86%.

Turning to `CCOC(=O)C1(C)C=C(Nc2ccc(C)cc2)C(=O)N1c1ccccc1` (stereo not given), the survival is 50%.

As for `O=C(Cn1c(=O)n(-c2ccccc2)c(=O)c2ccc(C(=O)NCc3ccc4c(c3)OCO4)cc21)Nc1ccc(F)cc1`, the survival is 64%.

For `CC(C)(C)c1nnc(NS(=O)(=O)c2ccc(F)cc2)s1`, the survival was 82%.

With `CCc1ccc(-c2nc(SCC(=O)NCCOC)c(-c3ccc(C)cc3)[nH]2)cc1`, the survival was 76%.

Regarding `Cc1cc(=O)[nH]c2nnc(SCC(N)=O)n12`, the survival was 69%.

For the compound `CCCCN(CC)CCCNC(=O)c1cn(CC)c2ccc(S(=O)(=O)N3CCOCC3)cc2c1=O`, the survival was 89%.

As to `COc1ccc2c(CNCCc3ccco3)c(C(=O)O)n(Cc3ccccc3)c2c1`, the survival was 101%.

For `N#CCOc1nc(OCC#N)nc(OCC#N)n1`, the survival was 1% (active).

`CCCCOc1ccc(CNC(=O)CCCN2C(=O)CSc3c2c(C)nn3-c2ccccc2)cc1`: the survival was 72%.

Consider `O=C(Nc1ccc(Cl)c(C(F)(F)F)c1)c1ccc2c(c1)CCN2S(=O)(=O)c1ccccc1`, for which the survival was 43% (active).

Consider `Cc1c(-c2ccccc2)n(-c2ccccc2O)c2nc3c(c(=O)n(C)c(=O)n3C)n12`, for which the survival is 94%.

`COc1cc(OC)c(NC(=O)CC(c2cccs2)N2Cc3ccccc3C2=O)cc1Cl` (stereo not given): the survival is 92%.

Regarding `CC(=O)c1cccc(NC(=O)CSc2nnc3ccc(-c4ccc(Br)cc4)nn23)c1`, the survival was 75%.

In the case of `O=c1n(Cc2ccc(Cl)cc2)c2ccccc2c2nc(-c3ccccc3)nn12`, the survival was 95%.

Take `N#Cc1c[nH]n2c(=O)cc(Cc3ccccc3)nc12`: the survival is 68%.

For the compound `COc1ccc2c(c1)Cc1sc(NC(=O)c3cccc(C)c3)nc1-2`, the survival was 18% (active).

As for `CC1CCN(c2ncnc3c2nnn3C)CC1`, the survival is 92%.

As for `COc1cc(CNc2ccc3c(c2)ncn3C(C)C)cc(OC)c1OC`, the survival was 64%.

Regarding `Cc1ccccc1C(=O)OCc1cc(=O)n2c(C)csc2n1`, the survival is 109%.

Take `CCOC(=O)c1ccc(NC(=O)C(Cc2ccccc2)NS(=O)(=O)c2ccc(Br)s2)cc1` (stereo not given): the survival was 90%.

As for `COc1ccc2cc(C(=O)NCc3ccc4c(c3)CCN4C(=O)c3ccccc3)[nH]c2c1`, the survival is -1% (active).

Take `CSc1cccc(NS(=O)(=O)c2cn(C)c(C)n2)c1`: the survival is 75%.

With `COc1ccc(CNC(=O)Cn2c(SCC(=O)Nc3ccc(OC)cc3)nc3ccccc32)cc1`, the survival was 89%.

For the compound `S=C(NCc1ccc2c(c1)OCO2)Nc1ccccc1`, the survival was 97%.

As for `COc1ccccc1Cn1cc(C(=O)c2ccc(Cl)cc2)c(=O)c2cc3c(cc21)OCCO3`, the survival is 83%.

For `O=C(CSc1ccccn1)Nc1cccc(F)c1`, the survival was 85%.

With `COc1cc(C(=O)Nc2cccc(OCc3cc(=O)n4cc(C)sc4n3)c2)cc(OC)c1OC`, the survival is 90%.

For the compound `Cc1ccccc1NC(=O)CCNC(=O)Cn1ccc2ccccc2c1=O`, the survival is 70%.

For `Cc1cccc(-n2cc(-c3ccccc3)c3c(NC(C)C)ncnc32)c1`, the survival was 107%.

`Cc1ccc(Cl)cc1N1CCN(C(=O)C2CCN(S(=O)(=O)c3c(C)noc3/C=C/c3ccccc3F)CC2)CC1`: the survival was 72%.

For `COCCNC(=O)C1CCN(C(=O)c2cc3sccc3n2Cc2ccc(Cl)cc2)CC1`, the survival was 110%.

As to `COc1ccc(CNC(=O)C2CCN(S(=O)(=O)c3ccc(C)cc3)CC2)cc1`, the survival was 56% (active).

Take `CCCC1=Nc2cc(C(=O)N3CCC(C)CC3)ccc2Sc2ccc(C)cc21`: the survival was 97%.

`CCCCOc1ccc(NC(=O)CS(=O)CC(=O)Nc2ccc(OC)cc2)cc1` (stereo not given): the survival is 84%.

Turning to `Cc1ccc2cccc(NC(=O)c3cccc4ccccc34)c2n1`, the survival was -2% (active).

`COc1ccc(NC(=O)c2c(NC(=O)c3cccc(C)c3)sc3c2CCC3)cc1`: the survival is 64%.

Consider `COc1ccc(S(=O)(=O)Cc2ccc(C(=O)N3CCN(c4cc(C)ccc4C)CC3)o2)cc1`, for which the survival is 130%.

On to `O=C(O)CCCC(=O)N1CCc2cc(S(=O)(=O)NCc3ccccc3)ccc21`, for which the survival was 111%.

Turning to `COc1cc2c(=O)n(CCC(=O)NCC3CCCO3)c(=O)n(CC(=O)Nc3ccc(C)cc3)c2cc1OC` (stereo not given), the survival was 92%.

In the case of `CCc1ccc(-n2c(=O)c3c4c(sc3n(Cc3ccc(F)cc3)c2=O)CCCC4)cc1`, the survival is 42%.

As to `Cc1cccc(-c2cc(-c3ccccc3)nc(SCC(=O)Nc3ccccc3)c2C#N)c1`, the survival was 67%.

As to `Cc1ccc2nc(-c3ccccn3)c(Nc3ccc(F)cc3)n2c1`, the survival is 10% (active).

For `CCc1ccc(S(=O)(=O)c2nnn3c2nc(N2CCCC(C)C2)c2cc(Cl)ccc23)cc1` (stereo not given), the survival is 63%.

Regarding `Cc1nc(N=C(N)N)nc2cc3c(cc12)OCO3`, the survival was 91%.

As for `CCOc1ccc(NC(=O)c2oc3ccccc3c2NC(=O)COc2cccc(OC)c2)cc1`, the survival is 78%.

Regarding `O=C(Nc1ccccc1)c1ccncc1`, the survival was 97%.

Take `CCC(=O)Nc1ccc2nc(C3CC3)n(Cc3ccc(Cl)cc3)c(=O)c2c1`: the survival is 111%.

For the compound `COc1ccc(N2CCN(C(=O)c3cc4c(=O)oc5ccc(C)cc5c4s3)CC2)cc1`, the survival was 111%.

As to `CCOC(=O)c1cc(S(=O)(=O)N2CCN(c3ccccc3OC)CC2)[nH]n1`, the survival was 122%.

`COc1ccc(-c2noc(CN(C(=O)c3ccc(C)cc3C)C(C)C)n2)cc1`: the survival is -3% (active).

Consider `O=C(Nc1ccc2c(c1)OCCO2)C1CCCN(S(=O)(=O)Cc2ccccc2)C1` (stereo not given), for which the survival is 102%.

For `COCCN1Cc2cccc(C(=O)Nc3ccc(C(=O)OC)cc3)c2C1=O`, the survival was 82%.

Regarding `COc1ccc(NC(=O)COc2ccc(S(=O)(=O)NC3CCCCC3)cc2)c(OC)c1`, the survival was 66%.

As for `CCN(CC)c1ccc(NC(=O)CN2CCN(c3ccccc3F)CC2)cc1`, the survival was 75%.

In the case of `COc1ccc(-c2cc(C(F)F)n3ncc(C(=O)Nc4cc(OC)ccc4OC)c3n2)cc1`, the survival was 51% (active).

In the case of `Cc1ccccc1NC(=O)CCn1nc(-c2ccc(Cl)cc2)c2ccccc2c1=O`, the survival was 95%.

Regarding `COc1cc(Cl)c(C)cc1NC(=O)Cn1ncc2c3ccccc3n(Cc3ccccc3)c2c1=O`, the survival was 83%.

With `CCC(C)c1ccc(NC(=O)CSc2nncn2N)cc1` (stereo not given), the survival was 76%.
